Among the data in PubChem BioAssay AID1159580 (chemical genetic matrix, 2015) are normalized growth values, retold here.

The nature of this test: chemical genetic growth profiling, strain panel (AID 1159580).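 Further: tested at 20 µM; growth read once vehicle control cultures reached saturation at 30 °C; 1 = growth at the plate median or of vehicle wells; lower values mean less growth of the strain.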 As to conditions: S. cerevisiae deletion strains, growth OD.

Molecules are shown by their SMILES. The whole screen tested about 5,500 compounds, of which about 2,000 (36%) were called active. Roughly 18% stayed inconclusive and do not appear here. Some of the results follow. Unmarked numbers belong to inactive results. No stated cut-off is given here; in the data, active means normalized growth mostly below about 0.91 (no sharp cut-off); inconclusive means no clear call, values can overlap the other calls; inactive means mostly above about 0.92.

With `COc1ccc2c(c1)CCC1C2CC[C@@]2(C)C1CC[C@@H]2NCCCCCCN1C(=O)C=CC1=O` (stereo partly drawn), the normalized growth (locus YAL013W, strain DEP1, active compounds read low) was 0.989; the normalized growth (locus YAL040C, strain CLN3, active compounds read low) was 0.444 (active); the normalized growth (locus YCL061C, strain MRC1 (second series), active compounds read low) was 0.998; the normalized growth (locus YDR150W, strain NUM1, active compounds read low) was 0.976; the normalized growth (locus YDR363W, strain ESC2, active compounds read low) is 0.988; the normalized growth (locus YER002W, strain NOP16, active compounds read low) is 0.843 (active). For the same compound, the normalized growth is 0.997 (locus YJR075W, strain HOC1, active compounds read low); 0.93 (locus YMR307W, strain GAS1, active compounds read low); 1.07 (locus YNL197C, strain WHI3, active compounds read low); 0.256 (active) (locus YNL224C, strain SQS1, active compounds read low); 0.984 (locus YNL322C, strain KRE1, active compounds read low); 1.02 (locus YOR083W, strain WHI5 (second series), active compounds read low). For the same compound, the normalized growth (locus YPL241C, strain CIN2, active compounds read low) is 0.993.
